Screening data as filed in PubChem.
Hits are enriched below; roughly 2.4% of the tested compounds scored in any of these assays.
Pol iota inh – blocks human DNA polymerase iota activity. Pol iota fluorescent replication assay, 10 min. Potency, µM (titrated, usually from 115 µM), usual class: inhibitors. 390,000 compounds, 1% hits. AID 588590
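Pol iota at 10 nM preincubated 15 min with compounds at room temperature; reaction started with fluorescent substrate, 50 nM final. Fluorescence read kinetically at 0 and 10 min; buffer-only wells as negative control.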
POLB inh – DNA polymerase beta (human) inhibition. P06746. Pol beta primer extension/strand displacement, fluorescence kinetic. Potency, µM (doses to about 114 µM), usual class: inhibitors. 340,000 compounds, 1.3% hits
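Enzyme-only controls used 10 nM Pol beta; buffer lacking enzyme served as negative control. Compound preincubated 15 min, then 50 nM substrate added; 0 and 10 min reads at room temperature.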
POLK inh – DNA polymerase kappa (human) inhibition; Q9UBT6; purified Pol kappa, fluorescent DNA synthesis assay, 10 min; Potency, µM (highest dose often 107 µM), hits mostly inhibitors; 400,000 compounds, 0.53% hits; AID 588579
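10 nM Pol kappa was preincubated with compounds for 15 min at room temperature. Reaction started with 50 nM (final) substrate. Fluorescence read kinetically at 0 and 10 min.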
FEN1 inh – human FEN1 inhibition; P39748; Recombinant FEN1 flap cleavage, fluorescence, 15 min; Potency, µM (doses to about 114 µM), actives largely listed as inhibitors; 390,000 compounds, 0.35% hits; AID 588795; note: nearly all actives have a fitted effect of over 65% in size
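Nuclease activity of 10 nM FEN1 was measured after 15 min of room-temperature exposure to titrated compounds, by adding 50 nM flap substrate and reading plates at 0 and 15 min.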
WRN helicase inh – inhibitors of human WRN helicase; Potency, µM (highest dose often 114 µM), actives largely listed as inhibitors; Q14191; WRN helicase unwinding, fluorescent forked duplex, kinetic; 360,000 compounds, 0.46% hits; note: nearly all actives have a fitted effect of over 55% in size
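Kinetic red-fluorescence monitoring (525/598 nm) tracks WRN helicase activity after 100 nM fluorophore-quencher forked duplex and 2 mM ATP are added to 20 nM enzyme pretreated 15 min at room temperature with compound.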
POLH inh – inhibitors of human DNA polymerase eta. Q9Y253. Potency, µM (series often up to 114 µM), hits mostly inhibitors. 390,000 compounds, 1.2% hits. recombinant Pol eta, fluorescent DNA replication assay
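Pol eta at 10 nM preincubated with compounds 15 min at room temperature; reaction started with fluorescent substrate (50 nM final) and read kinetically at 0 and 10 min.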
TbPGK inh – TbPGK inhibition, hit validation; shares compounds with POLK inh; Potency, µM (doses to about 57.5 µM), usual class: inhibitors; 500 compounds, 79% hits; TbPGK coupled GAPDH assay, Kinase-Glo luminescence; AID 686980; note: nearly all actives have a fitted effect of over 65% in size
Pol iota confirm – Confirm cherry-picked inhibitors of human polymerase iota; shares compounds with POLK inh; Pol iota primer extension, TAMRA/BHQ fluorescence; Potency, µM, usual class: inhibitors; 1,500 compounds, 77% hits; AID 720496
A number is an active result; i = inactive; ? = inconclusive; nt = no result given; [ ] = another dose, or the depositor's remark. Calls come from the whole dose curve; as a rule, active = well fitted curve in the direction sought with a large enough effect; inconclusive = small, poorly fitted or top-dose-only effect, or another doubt; inactive = no such curve, though single readings can be large; an effect the other way counts as inactive or inconclusive.

SMILES	Pol iota inh	POLB inh	POLK inh	FEN1 inh	WRN helicase inh	POLH inh	Pol iota confirm	others
CC(C)C(=O)Nc1cccc(-c2nc3ccccc3o2)c1	i	?	i	i	i	i	nt
O=C(CSc1nnc2scc(-c3ccccc3)n12)Nc1nsc(-c2ccccc2)n1	?	?	i	?	?	?	38
O=C(CNC(=O)c1ccc(S(=O)(=O)N2CCCCC2)cc1)N/N=C/c1ccco1	?	i	i	i	i[11.6 µM]	i	12
Cc1nn(CCC(=O)Nc2ccc(Cl)cc2)c(C)c1S(=O)(=O)N1CCCCC1	i	i	i	i	nt	i	nt
Cc1[nH]n(-c2ccccc2)c(=O)c1C(C[N+](=O)[O-])c1ccccc1Cl (stereo not drawn)	i	i	i	i	i	i	nt
O=C(OCCC12CC3CC(CC(C3)C1)C2)c1ccc(NCc2cc(O)ccc2O)cc1	79µM	nt	79µM	?	?	?	nt	TbPGK inh=16µM
CCN(CC)CCCNC(=O)c1oc2c(c1C)-c1nn(Cc3ccc(Cl)cc3)cc1CC2	i	i	i	i	nt	i	nt
COc1ccccc1NC(=O)C1=C(C)Nc2ncnn2C1c1ccccn1 (stereo not drawn)	i	i	i	i	nt	i	nt
O=C(Nc1ccccn1)c1cc2ccccc2o1	i	i	i	i	i	i	nt	TbPGK inh=16µM
Cc1ccc(Cl)cc1N1CCN(C(=O)c2cn(C)c3ccc(S(=O)(=O)N4CCCC4)cc3c2=O)CC1	i	i	i	i	nt	i	nt
O=C(Oc1cc(=O)oc2c1c(=O)n1c3c(cccc23)CC1)c1ccc(F)cc1	?	?	i	i	i	i	11
c1ccc(-c2noc(-c3ccncc3)n2)nc1	i	i	i	i	i	i	nt	TbPGK inh=18µM
C[C@H](N)C(=O)N[C@@H](CO)C(=O)N[C@H](C(=O)N[C@H](C(=O)N[C@H](C(=O)N[C@@H](CC(N)=O)C(=O)N[C@@H](Cc1ccc(O)cc1)C(=O)N[C@H](C(=O)O)[C@@H](C)O)[C@@H](C)O)[C@@H](C)O)[C@@H](C)O	nt	nt	i	nt	nt	nt	nt
CCN(CC)c1ccc(C(=C2C=CC(=[N+](CC)CC)C=C2)c2ccc(N(CC)CC)cc2)cc1	i	nt	i	?	i	i	nt	TbPGK inh=16µM
COc1ccc(Cl)cc1NC(=O)CSc1nc2ccccc2nc1N1CCCCC1	i	i	i	i	nt	i	nt
CCOC(=O)c1cc(-c2ccccc2)n(CCC(=O)Nc2ccc(Cl)c(C(F)(F)F)c2)c1C	i	i	i	?	nt	i	nt
O=C(O)C1Nc2c(O)cccc2C2C=CCC12 (stereo not drawn)	?	1.6µM	10µM	40µM	11µM	1.3µM	nt	TbPGK inh=3.3µM
NC(=S)N/N=C/c1cccc(O)c1O	79µM	i	?	i	i	i	67
O=c1cc2oc3cc(O)c(O)cc3c(-c3ccccc3O)c-2cc1O	i	40µM	4.5µM	22µM	i	?	nt	TbPGK inh=1.2µM
Cc1ccccc1C(=O)O/N=C(\N)c1ccccc1	i	i	i	i	i	i	nt	TbPGK inh=15µM
C(=C\c1ccnc2ccccc12)/c1ccc2ccccc2n1	i	nt	i	?	nt	nt	nt
CCn1c(=NC(=O)c2cccc(N3C(=O)CCC3=O)c2)sc2c(C)ccc(OC)c21	i	i	i	i	i	i	nt
Cc1cc(O)c(C(C)C)cc1C1(c2cc(C(C)C)c(O)cc2C)OC(=O)c2ccccc21	i	i	i	i	i	i	nt
O=C(NNC(=O)c1cc(-c2ccncc2)nc2ccccc12)c1ccccc1O	?	nt	i	i	i	i	38
O=C(COC(=O)c1ccccc1[N+](=O)[O-])c1ccc2c(c1)OCO2	i	nt	i	i	i	?	nt	TbPGK inh=9.2µM
CCn1c(SCC(=O)NCc2ccco2)nnc1-c1ccncc1	nt	i	nt	nt	nt	nt	nt
O=C(Cc1cccs1)Nc1ccc(Cl)c(S(=O)(=O)N2CCOCC2)c1	i	nt	i	i	i	i	nt
COc1ccccc1NCCC(=O)OCC(=O)NCc1ccco1	6.3µM	18µM	79µM	i	?	5.6µM	?
Cc1cc(C)c(NC(=O)c2cc(S(=O)(=O)N3CCCC3)cn2C)c(C)c1	i	i	i	i	nt	i	nt
